# About 8,600 (12%) of roughly 69,000 compounds showed an effect of 50% or more. For the sample, strong results were picked, then their nearest neighbours and some compounds at random.
# System: Plasmodium berghei
# Experiment: Screen against P. berghei liver stage (PbLuc), transformed with Luciferase, at 10uM
# Format: functional, HepG2
# Settings: tested at 10 uM
row,Compound,INHIBITION
1,Cc1nc(NCc2cccnc2)c2c(n1)c(C)nn2C,1.81%
2,Clc1ccc(-n2cnnc2CCCN2CCOCC2)cc1,15.6%
3,Cc1cnn(CC2CCCN2CC(=O)NC2CCOCC2)c1 (configuration not stated),15.3%
4,Cc1cncc(C2CCN(C(=O)c3ccc(-n4cccn4)nc3)CC2)n1,-35.5%
5,Cc1nccn1CCCNC(=O)C1CCCCN1Cc1ccncc1 (configuration not stated),-2.07%
6,Cn1ccnc1CN1CCC2(CC1)CCN(Cc1ccoc1)C2,-37.4%
7,CC(C)CN1C(=O)CC(N2CCN(c3ccc(F)cc3)CC2)C1=O (configuration not stated),54%
8,Fc1ccc(CNCC2OCCc3cn(CC4CC4)nc32)cc1 (configuration not stated),46.6%
9,COc1ccc(CN2CCO[C@H]3CN(C4CCC4)CC[C@H]3C2=O)cc1,17.2%
10,Cc1ccc(CCC(C)NC2CCN(C(N)=O)CC2)cc1 (configuration not stated),-4.15%
11,Cc1nc(C#N)c(N2CCC(c3nc(-c4ccccc4)no3)CC2)o1,57.6%
12,Cc1nnsc1CNC(=O)CSCc1ccccc1Cl,10.8%
13,CNS(=O)(=O)CC(=O)NCc1cc2c(s1)CCC(C)(C)C2,-19.3%
14,Cc1cc(OCC(=O)NCc2ccc(F)cc2)nnc1C,-3.08%
15,O=C(Cn1cncn1)NCC1(O)CCCc2ccccc21 (configuration not stated),10.9%
16,CN1CCN(C(=O)c2cc(NC(=O)c3ccccc3)n(C)n2)CC1,46.6%
17,COc1cccc(N2CCN(C(=O)c3noc4c3CCCCC4)CC2)c1,10.1%
18,Cc1cnc2c(c1NCc1ccc(F)cc1)c(=O)n(C)c(=O)n2C,51.2%
19,CC(C)[C@@H](C)NC1CCN(c2ccc(-n3ccnc3)cc2)CC1,16.6%
20,CCOCc1cnc2n1CCN(Cc1cccs1)C2C (configuration not stated),-10.5%
21,O=C(c1ccncc1F)N1CC[C@@H]2CN(c3ncccn3)CCO[C@@H]2C1,-1.55%
22,O=C(COCCOc1ccccc1)N1CCCC(n2ccnc2)C1 (configuration not stated),15.6%
23,O=C(c1c[nH]c(=O)[nH]c1=O)N1CCCC(c2nccn2CC2CCC2)C1 (configuration not stated),22%
24,CCn1ncnc1C(C)NC(=O)C1CCN(C(C)C)CC1 (configuration not stated),-1.64%
25,CCOc1ccc(Cl)cc1C1CCCN1 (configuration not stated),18.2%
26,CC(=O)NCCNC(=O)CN1CCCC(Cn2cncn2)C1 (configuration not stated),29.7%

row,Compound,INHIBITION
1,NC(=O)C(NC(=O)COC1CCCCC1)c1ccccc1 (configuration not stated),22.5%
2,O=C(NCc1cccnc1)[C@@H]1C[C@H]2[C@H](CCN2c2ncccn2)O1,73%
3,CC(CNC(=O)c1ccc(F)cc1I)N1CCCC1 (configuration not stated),55.8%
4,COCCC(=O)N1CCC(c2cc(O)n(C)n2)C1 (configuration not stated),0.301%
5,Cc1cnc(CN(C)C2CCN(CC(=O)Nc3nccs3)C2)o1 (configuration not stated),9.14%
6,O=C(Nc1nccs1)NC1CCN(Cc2ccccn2)CC1,17.4%
7,CCOCC(=O)NCC1CCN(Cc2ccsc2)CC1,60%
8,O=S(=O)(c1ccccc1)N1CCCN(CCCn2ccnc2)CC1,37%
9,CN1CCN(C(=O)c2ccccc2)CC(Cc2cc(N(C)C)ncn2)C1 (configuration not stated),21.1%
10,CN(C)C(=O)Cn1c2c(ccc1=O)CC(NCc1cccnc1)CC2 (configuration not stated),57.1%
11,CC(C)(C(=O)N1CCC(C(N)=O)C1)c1ccccc1F (configuration not stated),52.9%
12,O=C(NC(C(=O)Nc1cc[nH]n1)c1ccccc1)C1CCC1 (configuration not stated),50.7%
13,CC(C)(C)c1n[nH]c(C2CN(Cc3nnc(C4CC4)o3)CCO2)n1 (configuration not stated),-3.2%
14,Cc1ccc(C)c(CC(=O)NC2(C#N)CCOCC2)c1,20.4%
15,CC(Cn1cccn1)NC(=O)NCc1ccc(C(N)=O)cc1 (configuration not stated),-98.8%
16,CC(C)C(CNCc1cccc2c1OCO2)N1CCOCC1 (configuration not stated),24.8%
17,CCN1CCc2cc(-c3cncn3CCNC3CCS(=O)(=O)C3)ccc21 (configuration not stated),27.6%
18,CCc1nc2c(c(NC3CC3)n1)CCN(C(=O)Cc1nonc1C)CC2,19.5%
19,CN(C)c1ncc(C2Nc3cc(Cl)ccc3C3=NCCCN32)cn1 (configuration not stated),48.4%
20,Cc1ccc(NC2CCN(C(=O)c3cc(C)no3)CC2)nn1,-25.85%
21,Cc1cnn(CC2CCCCN2CCCS(C)(=O)=O)c1 (configuration not stated),5.03%
22,CCN(Cc1ccccc1)c1ncnc2c(C)nn(CC)c12,-1.57%
23,O=C(Nc1nc2c(s1)CNCC2)NC1CCCC1,44.5%
24,CC(=O)N1CCN(C(=O)NCc2cccnc2OC(C)C)CC1,48.2%
25,COc1cc(CNCCc2cc(F)cc3c2OCOC3)cc(OC)c1,26.6%
26,CC(C)C(=O)Nc1ccc(C(O)Cn2nc(-c3cccs3)oc2=O)cc1 (configuration not stated),8.9%
